# MsrA act: bovine MsrA enzyme activators, primary screen, biochemical, absorbance, HTS | Methionine sulfoxide reductase A (Bos taurus) | purified bovine MsrA, absorbance read-out | activation, % at 10.6 µM | 360,000 compounds, 0.3% hits | AID 602163, 2012; in the data active = activation above about 7.5%;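 also: 0% = vehicle and 100% = reference activator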
# HGIII-sPLA2 inh: human group III sPLA2 inhibitors, primary screen, biochemical, QFRET, BODIPY PC-A2 liposome substrate; QFRET BODIPY PC-A2 liposome hydrolysis, fluorescence; inhibition, % at 12.2 µM; 370,000 compounds, 0.56% hits; AID 743126, 2013;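 active = inhibition above mean plus 3 SD of compounds lying within the high and low control bounds, cut at about 19% in these data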;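 also: 0% = median of test compound wells and 100% = no enzyme DMSO wells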
# Target sequence (Q9NZ20 whole entry, looked up): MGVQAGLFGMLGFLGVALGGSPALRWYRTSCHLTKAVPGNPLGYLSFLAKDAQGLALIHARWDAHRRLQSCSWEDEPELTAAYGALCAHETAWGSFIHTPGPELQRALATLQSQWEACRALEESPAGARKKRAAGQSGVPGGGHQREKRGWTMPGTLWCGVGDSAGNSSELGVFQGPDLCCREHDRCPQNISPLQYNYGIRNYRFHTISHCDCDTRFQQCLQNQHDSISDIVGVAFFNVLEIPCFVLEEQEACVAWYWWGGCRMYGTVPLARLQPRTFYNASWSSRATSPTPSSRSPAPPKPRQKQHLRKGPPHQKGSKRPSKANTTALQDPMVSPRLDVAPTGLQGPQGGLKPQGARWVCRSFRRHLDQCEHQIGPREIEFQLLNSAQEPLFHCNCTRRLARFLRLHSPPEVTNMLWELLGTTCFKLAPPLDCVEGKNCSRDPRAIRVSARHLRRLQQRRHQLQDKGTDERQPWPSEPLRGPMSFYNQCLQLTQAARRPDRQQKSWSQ
# PG9 binder: binders of HIV-1 gp120 antibody PG9, primary screen, biochemical, TR-FRET | 360,000 compounds, 0.43% hits | inhibition, % at 6.7 µM | TR-FRET gp120-PG9 antibody binding | HIV-1 gp120 / PG9 antibody interaction | AID 624416, 2012; in the data active = inhibition above about 8.5%
# MsrA inh: bovine MsrA enzyme inhibitors, primary screen, biochemical, absorbance, HTS; Methionine sulfoxide reductase A (Bos taurus); purified bovine MsrA, absorbance read-out; inhibition, % at 15.5 µM; 360,000 compounds, 0.75% hits; AID 651718, 2012; in the data active = inhibition above about 4.5%;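 also: 0% = vehicle wells with enzyme and 100% = reference inhibitor wells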
# rCAG RNA binder: binders of r(CAG) RNA repeats, primary screen, biochemical, fluorescence; r(CAG) RNA repeat, TO-PRO-1 dye displacement fluorescence; inhibition, % at 3 µM; 370,000 compounds, 1.3% hits; AID 651821, 2012;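 active = inhibition above the plate cutoff, the mean of all test compounds on that plate plus 3 SD, cut at about 35% in these data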;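 also: 0% = DMSO alone and 100% = 100 µM mitoxantrone as full dye displacement; higher means more dye released from RNA so lower well fluorescence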
# hGIII sPLA2 conf: human group III sPLA2 inhibitors, confirmation, biochemical, QFRET, triplicate; shares compounds with HGIII-sPLA2 inh; recombinant hGIII-sPLA2, BODIPY PC-A2 QFRET fluorescence; inhibition, % at 12.2 µM; 2,000 compounds, 34% hits;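 active = mean inhibition across triplicates above the hit cutoff set in the earlier primary screen, cut at about 19% in these data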;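 also: 0% = enzyme with DMSO and 100% = DMSO wells lacking enzyme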
# BODIPY interf: 535nm fluorescence optical interference, confirmation, artefact control for HGIII-sPLA2 inhibitor project, biochemical, QFRET; shares compounds with HGIII-sPLA2 inh; BODIPY FL product fluorescence interference; inhibition, % at 12.2 µM; 2,000 compounds, 8.5% hits; AID 743282, 2014;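 active = average inhibition above the solvent-only control mean plus 3 SD, cut at about 6% in these data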;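 also: 0% = DMSO with substrate plus product and 100% = DMSO with substrate alone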
# BODIPY interf DR: 535nm fluorescence optical interference, dose response, artefact control for HGIII-sPLA2 inhibitor project, biochemical, QFRET | shares compounds with HGIII-sPLA2 inh | BODIPY FL product fluorescence interference, cell-free | IC50, µM | 240 tested, under 10 active;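 active = IC50 at or below 10 µM; inactive = IC50 above 10 µM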
# Numbers without * were called inactive; · = no result shown. Hits are enriched below; roughly 3.2% of the tested compounds scored in any of these assays.
SMILES,MsrA act,HGIII-sPLA2 inh,PG9 binder,MsrA inh,rCAG RNA binder,hGIII sPLA2 conf,BODIPY interf,others
O=C(NNC(=S)Nc1ccc(F)cc1)c1cccc([N+](=O)[O-])c1,-1.3,24.7*,-1.6,1.9,4.8,30.5*,0.3,
COc1ccc(NC(=S)N(Cc2cccc(Br)c2)CC2CCC(C(=O)O)CC2)cc1 (stereo not given),-9.9,-2.9,-0.4,-0.6,21.1,·,·,
COc1ccc(NC(=O)C(=O)N/N=C/c2cccnc2)c(OC)c1,-3.6,20.0*,-0.3,2.1,-3.6,3.7,-7.3,
O=C(Nc1nc(-c2ccccn2)cs1)c1ccc(Cl)s1,1.0,27.4*,-3.9,-0.8,4.0,24.3*,-2.7,
O=C(NC1C2CCCC1CN(C1CC1)C2)c1ccc(Cl)cc1 (stereo not given),-1.7,19.5*,1.1,0.8,-1.2,19.2,-5.5,
COc1cc(OC)cc(-c2c(-c3cccs3)c3cc(-c4cccc5[nH]ccc45)ccc3n2C)c1,-5.1,28.7*,0.1,1.3,18.3,15.9,9.8*,
CC(=O)NS(=O)(=O)c1ccc(NC(=O)c2cc(-c3cccs3)nc3ccccc23)cc1,-15.2,-14.7,-0.4,0.0,14.5,·,·,
O=C(O)c1cccc(Cn2c(Cl)c(/C=N/NC(=O)c3ccccc3Cl)sc2=O)c1,-4.0,-12.1,-1.9,3.8,6.4,·,·,
CN1/C(=C/C=C(C#N)C#N)C(C)(C)c2ccccc21,-11.1,-0.5,-1.0,0.8,2.8,·,·,
Cc1c(Cl)c(-c2n[nH]c(=S)n2CC(C)C)nn1C,2.6,13.2,1.3,0.4,-0.6,·,·,
O=C(Nc1ccc(NC(=S)NC(=O)c2ccco2)cc1)c1ccccc1,-3.9,3.4,-1.7,0.8,2.2,·,·,
O=c1c(-c2ccco2)nc2ccccc2n1C(c1ccccn1)c1nc2ccccc2[nH]1 (stereo not given),·,22.6*,0.2,2.9,23.5,5.5,-0.6,
Cc1cc(NS(=O)(=O)c2ccc(NC(=O)CSc3nnc(-c4ccncc4)n3-c3ccccc3)cc2)nc(C)n1,·,0.2,·,·,9.5,·,·,
CCOc1ccc(CSC(=N)N)cc1,-1.7,9.8,-3.5,-0.8,3.8,·,·,
O=C(Nc1nc2c(Br)cccc2s1)c1ccc2c(c1)OCCO2,·,-13.1,·,·,·,·,·,
O=C(CCc1ccccc1)N[C@H]1[C@@H](OC(=O)c2ccc([N+](=O)[O-])cc2)CCC[C@]12C(=O)N(Cc1ccccc1)c1ccccc12,·,1.4,·,·,5.5,·,·,
Cc1cccc(N2CCN(C(=O)CCc3nc4ccccc4c(=O)[nH]3)CC2)c1C,-2.0,8.8,1.4,0.8,2.2,·,·,
Cc1ccccc1OCC(=O)Nc1ccc2c(c1)OCO2,0.7,22.7*,0.9,0.0,0.0,-2.1,-7.9,
CCn1c(-c2nn(-c3ccccc3)ccc2=O)n[nH]c1=S,0.3,24.3*,-0.5,2.0,-5.6,3.0,-2.8,
CC(C)Oc1ccc(C(=O)Nc2ccc(N(C)C)cc2)cc1,0.0,19.4*,-6.9,0.0,5.6,15.3,-5.6,
COc1ccc2nc(NC(=O)CNS(=O)(=O)c3cccs3)sc2c1,-5.4,-12.6,0.5,-0.6,8.8,·,·,
CS(=O)(=O)Oc1ccc(/C=N/NC(=O)c2ccncc2)cc1,0.4,19.3*,-1.6,2.4,1.2,4.9,-2.8,
COc1ccc(OC)c(NC(=O)Nc2nc(C(N)CCc3ccccc3)cs2)c1 (stereo not given),2.4,22.7*,2.6,-0.1,17.0,13.1,-14.1,
CCN(CC)c1ccc(C(NC(=O)C(C)C)c2ccc3cccnc3c2O)cc1 (stereo not given),-1.6,36.1*,2.3,1.0,9.0,22.6*,-2.0,
CCSc1nnc([C@@H](NC(=O)OC(C)(C)C)C(C)C)o1,-2.0,19.4*,-1.0,0.1,-2.8,1.6,-3.2,
SMILES,MsrA act,HGIII-sPLA2 inh,PG9 binder,MsrA inh,rCAG RNA binder,hGIII sPLA2 conf,BODIPY interf,others
O=C(NC1CCC1)c1ccc(C#Cc2cccc(F)c2)nc1,·,4.1,·,·,1.4,·,·,
COc1cccc(/C=N/NC(=O)C(=O)Nc2ccccc2OC(F)(F)C(F)F)c1,-2.9,20.7*,-1.4,-0.4,-5.7,5.1,-3.7,
CC1CN(Cc2ccccc2)c2ccccc2NC1=S (stereo not given),-3.1,21.0*,-2.3,1.5,4.7,22.5*,0.2,
COc1ccccc1Cn1c(=S)[nH]c2cc(C(=O)NCCCN3CCOCC3)ccc2c1=O,2.0,20.4*,-0.6,0.5,6.5,12.1,-9.0,
O=c1cc(C(F)(F)C(F)F)oc2ccccc12,-2.5,24.8*,0.9,0.0,-0.7,-1.7,-6.3,
O=C(NC(=S)NNC(=O)c1ccccc1O)c1cccc([N+](=O)[O-])c1,0.8,41.3*,-0.1,1.2,0.4,27.1*,5.1,
O=C(NNc1nc(-c2ccc(Cl)cc2)cs1)c1ccco1,-7.0,45.4*,-1.9,-0.8,16.2,38.0*,10.5*,
CCCN1C(=O)/C(=C/c2ccc(C)s2)NC1=S,-9.2,7.8,-5.9,1.7,0.6,·,·,
COc1ccc(CN2CN3CCc4ccccc4C3CS2(=O)=O)cc1 (stereo not given),·,11.6,·,·,8.6,·,·,
Cc1cc2nc(C)c(=O)n(C)c2cc1C,-4.3,23.5*,-0.3,2.0,-3.0,6.1,-8.0,
COc1ccc(NC(=O)c2ccccc2NC(=O)c2ccccc2C(=O)O)c(OC)c1,-3.0,21.7*,0.6,0.8,-1.8,0.1,-1.4,
COc1ccccc1C(=O)n1ccc2ccc(-c3ccc4ccn(Cc5ccccc5)c4c3)cc21,·,6.5,·,·,9.2,·,·,
COc1ccc2c(c1)c[n+](C)c1c3cc(OC)c(OC)cc3ccc21,-2.0,27.4*,-0.4,0.7,18.1,36.2*,-26.3,BODIPY interf DR=>122
O=C(O)c1ccc(N2C(=O)CC(N3CCN(c4cccc(C(F)(F)F)c4)CC3)C2=O)cc1 (stereo not given),-0.5,21.2*,1.5,0.4,7.8,1.9,-1.7,
COc1cccc(Sc2ccccc2CN(C)C)c1,-2.9,20.2*,-0.2,-0.7,1.8,-3.2,-19.2,
O=C(CN1C(=O)/C(=C/c2ccccc2)SC1=S)NNC(=O)c1ccccc1O,-3.3,20.3*,2.6,1.4,9.0,15.4,-4.5,
CCOC(=O)NN1C(=O)c2ccccc2NC1c1ccc(OC)cc1 (stereo not given),-6.4,21.2*,-0.2,0.4,-3.0,3.8,-6.5,
COc1ccc(NC(=S)NNC(=O)CNc2ccc(Cl)cc2)cc1,-2.0,29.4*,0.1,0.4,3.3,35.2*,7.4*,
COc1ccc(S[C@]2(C(=O)N3CCCC3)CC(=O)N(C(=O)Nc3ccc(C)c(Cl)c3)[C@@H]2c2ccc(OC)cc2)cc1,·,7.1,·,·,8.2,·,·,

# Assay outcomes deposited in PubChem by The Scripps Research Institute Molecular Screening Center.
